# From the supplement of paper PMC6555819
# Test system: VDR:RXRa (NR concentration 270 nM, RXRa partner concentration 90 nM)
# Test: PBM binding z-score (relative to random genomic background probes); higher = stronger binding; sequences stand for … in GC…GCGATTGACAGCGTAGAATGAAGG
# Experimental: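 Protein-binding microarray (Agilent 4x180K custom design, double-stranded 60-nt probes: 5' GC cap, 34-nt variable region, 24-nt constant primer region; full probe sequence given). Purified or IVT nuclear receptor:RXRα heterodimers (3:1 NR:RXRα, mostly 270:90 nM) or homodimers were incubated for 1 h in PBS with 2% milk and no ligand, then detected with Alexa488 antibodies. Fluorescence from o1-orientation probes (~5 replicates averaged) was converted to z-scores against 500 random hg19 background probes. Variable regions are seed direct-repeat (DR0–DR5) sites, all their single-nucleotide variants and half-site ablations.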
row,Sequence,PBM binding z-score
1,ATATGTAGGTTAAGGTCATTCAGAAAGTAGGGAA,4.69
2,CGCACTAGGTCACCAGGACAGTGAAGAGGTTGGA,1.87
3,TAGCCTAGGTCCTTCAGGGGCCAGTATAGAAAGC,-0.708
4,CCTACTGGGCCATTCAGAGGTCACTGATCATATG,3.58
5,CTATGTAGGTTAAGGAGGTCATTCAGTTTGAAAG,6.83
6,CGAACTAGTTCAAAGGACAGTGAAAGGCGACGTA,0.0501
7,TTACCAAGGTGAAGGTCGTGGATCCCTCTGTAGA,1.28
8,CTATGTAGGTTAAGGGGGTCCTTCAGTTTGAAAG,3.98
9,TCGAGTAGGTTACGGGGGCATTCAGGGATGAAGA,4
10,AGTCCAAGTTCACTAGGTAACGTAAGATTCAGCT,3.46
11,CCTAGCAGGCCACGGTCACTCAAGCATTTCGCTT,-0.261
12,CGTCCAAGGTCAAAGGTCAGCGAAGAGATGACGG,6.91
13,CTATGTAAGTTAAGGGGGTCATTCAGTTTGAAAG,6.67
14,CGTCAACGTTCAACTAAGGTAACGTAAAGCACGC,0.25
15,GCATACGGGTCAAAGGTTATAGCATGAATAGAAT,5.37
16,TAGCCTAGGTCATAGGGCCAGTATAGTACGCATC,1.96
17,ATCCAAAGGTCGAGGTGAGTATAGAGAAAGGGAA,3.05
18,CCTTACGGGTCACTCTAGGTTATAGCATCGGAGT,3.67
19,CCTAGTTGGTCAGGGGGTCACACACCGGATATGA,4.94
20,CAAACTAGGTCAAAGGTCAGAGTCGAGCCAACCA,5.78

row,Sequence,PBM binding z-score
1,TCTAGTTGGTCGCGGAGGTCACACACGACGGGTA,4.55
2,TCGAGTAGGTTACAGGGGCATTCAGGGATGAAGA,1.67
3,CCGACTGGGGCAACGGTTACCATACTCAGTACGA,-0.409
4,ACTAGTTGTTCAGCTGAGGTCACACACAATTCGG,4.06
5,CGTCCAACGTCAGCAGGTCAGTGAAAGCGACGTG,-0.198
6,ACTAACAGGCCAAGGGTCACTCAAGATTAGTCCG,3.07
7,TCGAGTAGGTTACGGGGGCATCCAGGGATGAAGA,3.51
8,TCGAGTAGGATACGGGGGCATTCAGGGATGAAGA,2.49
9,CATACCGGGTCAGCTAGGCCAGAGTAGGGACGGC,2.57
10,AGATGTAGGTTAGGGTCATTCAGAAAGTAGGGAA,4.32
11,CCTACTGGGCAAAAAAGGTCATTGATGCCGATAA,4.36
12,CAAACTAGGCCAAGGTCAAAGTCGGTTTGTGCCA,4.19
13,CAAAGTAGGTCAAGGTCAAAGTCGGTTTGTGCCA,5.27
14,CTATGTAGGTTAAGGGGGTCATTCAGTTTGAAAG,7.57
15,CAAACTAGGTCAAGAGGTCAAAGGCCGCTTCCCG,5.83
16,GCTGCTAGGTCAACTGAGGGTCAGCTAAAGCTCG,4.26
17,TCGAGTAGGTTACGGGGGGATTCAGGGATGAAGA,3.28
18,CCGAGTAGGTTACCAGGGGGCATTCAGTGCGAAT,4.94
19,ATGGAAAGGTCGTGAGGTGAGTATACAGAAAGGC,4
20,ATATGGAGGTTAGCTGGGGTCATTCAGACTAGGC,6.86
